For 16 compounds, growth results are on record in PubChem BioAssay (NCI).

SMILES strings stand for the structures. About 83,000 compounds went through this panel and 20% of them were active in at least one assay; those are over-represented in the sample as a whole.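 Interpretation: 100, growth as untreated; towards 0, rising growth inhibition; 0, no net growth; 0 to -100, cell death. Compounds scoring below 10 were considered active.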 Unmarked numbers belong to inactive results. Activity calls are given as the source filed them.

Test in all cases: NCI-60 one-dose screen, 48 h (100 = growth as untreated, 0 = no growth, -100 = all killed)
One assay concerns NCI-H23 lung. The settings on record: 10 µM unless noted.
Another assay concerns NCI-H322M lung. The settings on record: 10 µM unless noted.
The subject of a further assay is HOP-62 NSCLC. The settings on record: 10 µM unless noted.
In another assay the test system is NCI-H460 lung. As to conditions: 10 µM unless noted.
A further assay has as its system HOP-92 NSCLC. As to conditions: 10 µM unless noted.
In a further assay the test system is NCI-H522 lung. As to conditions: 10 µM.
In another assay the test system is A549/ATCC NSCLC. The settings on record: 10 µM unless noted.
The test system of another assay is 786-0 renal. As to conditions: 10 µM unless noted.
For a further assay, the system named is COLO 205 colon. As to conditions: 10 µM unless noted.

For the compound `COc1ccc(/C=C2\SC(=O)N(CN3CCN(c4cc5c(cc4F)c(=O)c(C(=O)O)cn5C4CC4)CC3)C2=O)cc1`, the growth with NCI-H23 lung was 96.9%; with NCI-H322M lung, 112%; with HOP-62 NSCLC, 109%; in the assay on NCI-H460 lung, 104%; with HOP-92 NSCLC, 101%; with NCI-H522 lung, 94.2%. For the same compound, the growth was 99.4% in the assay with A549/ATCC NSCLC and 93.1% with 786-0 renal.
For `O=C(NC1CC1)c1cc2n(n1)CC(c1ccccc1)N2` (stereo not drawn), the growth was 100% in the assay with NCI-H23 lung; 99% in the assay with NCI-H322M lung; 102% in the assay on HOP-62 NSCLC; 100% in the assay with NCI-H460 lung; 85.3% in the assay with HOP-92 NSCLC; 91.1% with NCI-H522 lung. The growth in the assay with A549/ATCC NSCLC is 99.6%; in the assay on 786-0 renal, 101%.
Take `O=C1Nc2ccc(Cl)cc2/C1=N/N=C(c1ccccc1)c1ccccc1`: the growth is 93.9% in the assay on NCI-H23 lung; 98.1% with NCI-H322M lung; 83.3% in the assay on HOP-62 NSCLC; 100% in the assay with NCI-H460 lung; 94.2% in the assay on HOP-92 NSCLC; 83.4% in the assay with NCI-H522 lung. The growth in the assay with A549/ATCC NSCLC is 91.9%; in the assay with 786-0 renal it was 102%.
For `COc1cc(/C=N/NC(=O)c2cnn3c2NC(c2ccccc2)C3)cc(OC)c1OC` (stereo not drawn), the growth in the assay with NCI-H23 lung is 102%; with NCI-H322M lung, 84%; in the assay on HOP-62 NSCLC it was 71.2%; in the assay on NCI-H460 lung, 26.7%; with HOP-92 NSCLC, 76%; in the assay with NCI-H522 lung it was 35.5%. Moreover, the growth in the assay with A549/ATCC NSCLC was 64.8%; in the assay on 786-0 renal, 88%.
`COc1ccc(/C=N/OCC(O)CNCc2ccccc2)cc1OC1CCCC1` (stereo not drawn): the growth in the assay on NCI-H23 lung was 106%; with NCI-H322M lung it was 97.2%; in the assay with HOP-62 NSCLC it was 93.5%; in the assay with NCI-H460 lung, 102%; in the assay with HOP-92 NSCLC, 79.6%; in the assay on NCI-H522 lung, 105%. In addition, the growth is 93.5% in the assay on A549/ATCC NSCLC and 89.5% in the assay on 786-0 renal.
For `COC(=O)c1c2c(c(C)[n+]([O-])c1C)C(=O)C=C(NCc1cccc(Cl)c1)C2=O`, the growth was -63% (active) with NCI-H23 lung; -18.3% (active) in the assay with NCI-H322M lung; -19.8% (active) in the assay with HOP-62 NSCLC; -3.61% (active) with NCI-H460 lung; -32.2% (active) with HOP-92 NSCLC; -63.5% (active) in the assay on NCI-H522 lung. For the same compound, the growth in the assay with A549/ATCC NSCLC is -49.5% (active); in the assay with 786-0 renal, 6.87% (active).
For `Cc1ccc(S(=O)(=O)N2CCc3ccc(O)c4c3C2Cc2ccc3c(c2-4)OCO3)cc1` (stereo not drawn), the growth is 26.5% in the assay with NCI-H23 lung; 53.2% in the assay on NCI-H322M lung; 33.8% in the assay with HOP-62 NSCLC; 8.45% (active) in the assay with NCI-H460 lung; 29.1% in the assay on HOP-92 NSCLC; -19.8% (active) with NCI-H522 lung. Moreover, the growth in the assay with A549/ATCC NSCLC was 18.1%; with 786-0 renal, 12.6%.
For the compound `COc1cc(/C=C/C(=O)CC(=O)/C=C/c2cc(Br)c(OC)c(OC)c2)cc(Br)c1OC`, the growth in the assay with NCI-H23 lung was 100%; with NCI-H322M lung it was 97.6%; with HOP-62 NSCLC it was 93.1%; in the assay with NCI-H460 lung it was 109%; with HOP-92 NSCLC, 93.7%; in the assay with NCI-H522 lung it was 92.8%. The growth in the assay with A549/ATCC NSCLC is 96.1%; in the assay with 786-0 renal it was 94.3%.
In the case of `CCCCC1COc2cccc3c(SCC(=O)N(C)c4cccc5ccccc45)cc[n+]1c23` (stereo not drawn), the growth in the assay on NCI-H23 lung is 104%; in the assay on NCI-H322M lung, 110%; with HOP-62 NSCLC, 106%; with NCI-H460 lung it was 107%; with HOP-92 NSCLC, 105%; in the assay on NCI-H522 lung, 83.5%. Further, the growth in the assay with A549/ATCC NSCLC is 103%; in the assay with 786-0 renal, 98.3%.
For `CCCCOC(=O)C1OC(Oc2ccc3c(C)cc(=O)oc3c2)[C@@H](OC(C)=O)C(OC(C)=O)C1OC(C)=O` (stereo partly drawn), the growth in the assay with NCI-H23 lung is 99.9%; in the assay on NCI-H322M lung it was 104%; with HOP-62 NSCLC, 98.7%; in the assay with NCI-H460 lung, 105%; with HOP-92 NSCLC, 98.3%; with NCI-H522 lung, 88.8%. Further, the growth in the assay on A549/ATCC NSCLC is 96.3%; in the assay with 786-0 renal it was 98.5%.
With `COc1cc(OCc2cccc(-c3ccc(C(O)c4nccs4)cc3)c2C)cc(OC)c1C=O` (stereo not drawn), the growth in the assay on NCI-H23 lung is 42.1%; in the assay on NCI-H322M lung, 92.1%; with HOP-62 NSCLC, 47.9%; with NCI-H460 lung, 38.8%; with HOP-92 NSCLC, 62.5%; in the assay on NCI-H522 lung, 47.3%. The growth with A549/ATCC NSCLC was 40.2%; with 786-0 renal, 48.2%.
Take `COc1ccc(/C=N/NC(=O)c2cnn3c2NC(c2ccccc2)C3)cc1OC1CCCC1` (stereo not drawn): the growth is 98.8% in the assay on NCI-H23 lung; 101% with NCI-H322M lung; 87.9% in the assay with HOP-62 NSCLC; 100% in the assay with NCI-H460 lung; 94% with HOP-92 NSCLC; 79.5% in the assay with NCI-H522 lung. Also, the values for the growth in the assay on A549/ATCC NSCLC and with 786-0 renal were 84.1% and 98.4%, respectively.
`CCCCCCCC/C=C\CCCCCCCCOc1cccc(CC(=O)NCC[N+](C)(C)C)c1`: the growth in the assay with NCI-H23 lung is 83.1%; with NCI-H322M lung, 102%; in the assay with HOP-62 NSCLC, 62.9%; in the assay with NCI-H460 lung it was 57.9%; in the assay on HOP-92 NSCLC it was 74.2%; with NCI-H522 lung, 80.8%. Moreover, the figures for the growth in the assay with A549/ATCC NSCLC and in the assay with 786-0 renal were 90.9% and 80.8%, respectively.
Turning to `CCN1CCN(C(=S)SCC(=O)Nc2nc3ccc(OC)cc3s2)CC1`, the growth with NCI-H23 lung is 100%; with NCI-H322M lung, 92.3%; in the assay on HOP-62 NSCLC it was 97.2%; in the assay with NCI-H460 lung, 113%; with HOP-92 NSCLC, 83.8%; in the assay with A549/ATCC NSCLC, 99.5%. Moreover, the growth in the assay on 786-0 renal was 107%; with COLO 205 colon it was 112%.
For the compound `COc1cc(-c2nc(SC(C)C)nc(Nc3cccc(C)c3)c2C#N)cc(OC)c1OC`, the growth was 103% with NCI-H23 lung; 107% in the assay with NCI-H322M lung; 103% in the assay on HOP-62 NSCLC; 108% with NCI-H460 lung; 106% in the assay on HOP-92 NSCLC; 91% in the assay on A549/ATCC NSCLC. Besides, the growth with 786-0 renal and with COLO 205 colon was 109% each time.
Take `CCOC(=O)c1[nH]c2cc(Cl)ccc2c1[C@@H](C(=O)NC(C)(C)C)N(CC)C(=O)CCCCC#Cc1cccc2c1CN(C1CCC(=O)NC1=O)C2=O` (stereo partly drawn): the growth in the assay on NCI-H23 lung is 59.4%; with NCI-H322M lung, 13.5%; in the assay on HOP-62 NSCLC, 20.7%; in the assay with NCI-H460 lung, 13.9%; in the assay with HOP-92 NSCLC, 6.15% (active); in the assay on NCI-H522 lung, 44.2%. Besides, the figures for the growth in the assay with A549/ATCC NSCLC and in the assay on 786-0 renal were 20.7% and 13.5%, respectively.
